Results from PubChem BioAssay (NCI).
About 83,000 compounds went through this panel and 20% of them were active in at least one assay; those are over-represented in the sample as a whole.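 The endpoint reported here, percent growth, reads 100 for growth as untreated, 0 for no net growth and -100 for all cells dead.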 Unmarked numbers belong to inactive results. Active and inactive are the calls of the source. How the source made its calls: active means growth percent below 10; inactive means the rest.

Experiments:
Assay in all cases: NCI-60 one-dose screen, 48 h (100 = growth as untreated, 0 = no growth, -100 = all killed)
Conditions in all cases: 10 µM unless noted
NCI-H23 lung = system: NCI-H23 lung
NCI-H226 lung = system: NCI-H226 lung
NCI-H322M lung = system: NCI-H322M lung
HOP-62 NSCLC = system: HOP-62 NSCLC
NCI-H460 lung = system: NCI-H460 lung
HOP-92 NSCLC = system: HOP-92 NSCLC
A549/ATCC NSCLC = system: A549/ATCC NSCLC
786-0 renal = system: 786-0 renal
COLO 205 colon = system: COLO 205 colon
DU-145 prostate = system: DU-145 prostate
K-562 leukemia = system: K-562 leukemia
MALME-3M melanoma = system: MALME-3M melanoma
MDA-MB-231 breast = system: MDA-MB-231 breast
RXF 393 renal = system: RXF 393 renal
SF-268 CNS = system: SF-268 CNS
SF-295 CNS = system: SF-295 CNS
SF-539 CNS = system: SF-539 CNS
UACC-257 melanoma = system: UACC-257 melanoma
M14 melanoma = system: M14 melanoma
NCI-H522 lung = system: NCI-H522 lung

Row | SMILES | growth (NCI-H23 lung) | growth (NCI-H226 lung) | growth (NCI-H322M lung) | growth (HOP-62 NSCLC) | growth (NCI-H460 lung) | growth (HOP-92 NSCLC) [%] | growth (A549/ATCC NSCLC) [%] | growth (786-0 renal) [%] | growth (COLO 205 colon) | growth (DU-145 prostate) [%] | growth (K-562 leukemia) | growth (MALME-3M melanoma) [%] | growth (MDA-MB-231 breast) | growth (RXF 393 renal) | growth (SF-268 CNS) [%] | growth (SF-295 CNS) | growth (SF-539 CNS) | growth (UACC-257 melanoma) | growth (M14 melanoma) | growth (NCI-H522 lung)
1 | O=C(CN1CCN(c2cc3c(cc2F)c(=O)c(C(=O)O)cn3C2CC2)CC1)N/N=C/c1ccncc1 | 102% | 100% | 96.3% | 92.2% | 106% | 94.1 | 86.8 | 90.8 | 108% | 106 | 91.7% | 103 | 98.4% | 110% | 92.8 | 96.6% | 95.6% | 87.9% | 96.1% | –
2 | COc1ccc(Cl)cc1Nc1nc(C(F)(F)F)ccc1C(=O)N/N=C/c1ccccc1Cl | 16.9% | 17.3% | 1.34% (active) | 18.3% | 4.25% (active) | – | 10.9 | 11.8 | -59.5% (active) | 14.6 | 2.37% (active) | 11 | -7.46% (active) | 0.498% (active) | 13.6 | -12.1% (active) | -7.07% (active) | 2.7% (active) | 15.2% | -13.9% (active)
3 | CCN1C(=O)N(CC)C2C1NN=C1SCC(=O)N12 (configuration not stated) | 96.1% | 91.6% | 103% | 100% | 103% | – | 102 | 95.8 | 44.7% | 101 | 47.9% | 77 | 59.4% | 107% | 98.6 | 100% | 92.9% | 22.2% | 85% | 77.5%
4 | CCCCCCCC/C=C\CCCCCCCCOc1ccccc1CC(=O)NCC[N+]1(C)CCCCC1 | 58.9% | 67.1% | 96.5% | 75.9% | 50.4% | 48.1 | 66.3 | 96.8 | 23% | 67.1 | 36.3% | 69.8 | 59.8% | 28.6% | 39.2 | 97.4% | 95.1% | 61.5% | 65.5% | –
5 | CCN(C(=O)N1CCN(c2cc3c(cc2F)c(=O)c(C(=O)O)cn3C2CC2)CC1)c1nc(-c2ccc(C)cc2)cs1 | 6.95% (active) | 3.21% (active) | 10.3% | 5.92% (active) | 8.41% (active) | – | 16.1 | 15.6 | -21.2% (active) | 23.6 | 16% | 14.7 | 6.79% (active) | 21.8% | 21 | -3.48% (active) | 20.2% | 14.6% | 19.6% | 3.2% (active)
6 | Cc1[nH]c(C(=O)Nc2ccc(C(N)=O)cc2NC(C)C)c(Cl)c1Cl | 85.8% | 91.6% | 98.7% | 104% | 93.1% | 72.7 | 85.5 | 91.1 | 122% | 100 | 85.8% | 94.4 | 90.1% | 94.7% | 86.5 | 100% | 92.8% | 96.2% | 87.6% | –
7 | CCN1C(=O)N(CC)C2C1NN=c1s/c(=C\c3ccccc3Br)c(=O)n12 (configuration not stated) | 27.1% | 56.7% | 37.5% | 40% | 3.66% (active) | 19.5 | 12.3 | 17.4 | 3.13% (active) | 10.5 | 13.1% | 42 | 13.9% | 50.7% | 43.9 | 9.97% (active) | -16% (active) | 56% | 8.22% (active) | –
8 | CN(C)c1ccc(-c2cc(-c3ccc(Nc4nc(Nc5ccc(Cl)cc5)nc(Nc5ccc(Cl)cc5)n4)cc3)nc(N)c2C#N)cc1 | 87.8% | 107% | 115% | 73% | 86.3% | – | 72.3 | 72.4 | 69.8% | 95.8 | 68.4% | 81.8 | 77.4% | 37.1% | 94.9 | 64% | 77.9% | 99.1% | 71.4% | 87.6%
